Percent Effect data for 20 molecules are collected here from ChEMBL document CHEMBL3988442, “University of Dundee, Small-Polar-MMV Screening Library” (2021).

Assay [1] has as its target T1, Aspartate--tRNA(Asp/Asn) ligase (Mycobacterium tuberculosis (strain ATCC 25618 / H37Rv)) (UniProt P9WFW3). Also: in the data most compounds retested in dose-response had high values.
T1 sequence (whole entry): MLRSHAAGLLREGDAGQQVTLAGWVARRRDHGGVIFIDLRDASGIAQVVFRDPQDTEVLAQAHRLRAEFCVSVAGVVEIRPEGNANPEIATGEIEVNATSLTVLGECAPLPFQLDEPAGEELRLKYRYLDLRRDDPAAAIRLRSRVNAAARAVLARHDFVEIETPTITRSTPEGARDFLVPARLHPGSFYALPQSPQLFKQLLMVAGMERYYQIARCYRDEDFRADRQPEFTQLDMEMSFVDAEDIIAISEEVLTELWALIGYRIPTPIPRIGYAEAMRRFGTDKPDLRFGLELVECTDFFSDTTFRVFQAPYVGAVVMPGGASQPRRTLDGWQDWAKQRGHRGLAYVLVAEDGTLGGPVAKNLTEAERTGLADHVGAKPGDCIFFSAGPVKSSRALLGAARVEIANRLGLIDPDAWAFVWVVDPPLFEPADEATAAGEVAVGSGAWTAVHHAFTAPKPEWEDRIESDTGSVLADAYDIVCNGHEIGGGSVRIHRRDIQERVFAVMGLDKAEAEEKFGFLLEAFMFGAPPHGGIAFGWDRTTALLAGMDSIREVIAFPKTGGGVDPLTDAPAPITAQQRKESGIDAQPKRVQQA
Kind of assay: Assay for Asp RNA synthetase-1 from Mycobacterium tuberculosis. The assay is classed as functional. Details: scale not given: direction of the effect not stated beside the values. The note with it: 30 µM.

Assay [2] concerns the target Shiga toxin 2 (Escherichia coli O157:H7) (UniProt P09385+P09386). As to the kind of experiment: E. coli 0.157:H7 Shiga Toxin SOP - stx2 screening assay. Details: scale not given: direction of the effect not stated beside the values. The assay is classed as functional. To be noted: 30 µM.

As to `CC(C(=O)N1CCN(c2ccccc2Cl)CC1)n1cncn1` (stereo not given), the Percent Effect in assay [1] is -1.38%; in assay [2], -19.8%.
Take `CC(C)c1nc(C2CCCN2CCCc2nc3ccccc3o2)no1` (stereo not given): the Percent Effect in assay [1] is -3.53%; in assay [2], 17.3%.
The corresponding values for `COc1ccc(CN(Cc2cncn2C)CC2CCCO2)cc1OC` (stereo not given) are 4.27% and 10.9%.
As to `Cc1ccc(C(=O)N2Cc3c(CN4CCCCC4)nn(C)c3C2)cc1C`, the Percent Effect in assay [1] is 4.62%; in assay [2] it was -4.53%.
The corresponding values for `O=C([C@@H]1C[C@@H]2CCN(CCc3ccccc3)C[C@H]2O1)N1CCCC1` are -0.868% and -14.6%.
The matching figures for `Cc1csc(C2CCCN(C(=O)c3ccc(=O)n(C)n3)C2)n1` (stereo not given): 3.09% and -15.3%.
On to `O=C(NCc1ccccc1F)N1CCC(C2OCCO2)CC1`, for which the Percent Effect in assay [1] was -2.61%; in assay [2], -12.8%.
As for `COCC(NC(=O)c1cnn(C)c1)c1cccc(C(F)(F)F)c1` (stereo not given), the Percent Effect is -1.9% in assay [1] and -12.8% in assay [2].
The corresponding values for `O=C1CO[C@@H]2CN(S(=O)(=O)c3ccccc3)C[C@H]2N1CC1CC1` are 5.5% and -3.47%.
With `Cc1ccc([C@]2(O)CC[C@H]3CN(Cc4cccc(Cl)c4Cl)C[C@H]32)nc1`, the Percent Effect was determined as 7.16% in assay [1] and 6.78% in assay [2].
The matching figures for `O=C(NC1CCN(c2snc3ccccc23)CC1)C1CCC1`: 4.7% and -22.1%.
Consider `CCc1n[nH]c(C2CN(C(=O)c3cnns3)CCO2)n1` (stereo not given), for which the Percent Effect in assay [1] is -0.228%; in assay [2], 10.8%.
Consider `CCc1cnc(N2C[C@H]3C[C@H](C(=O)N(C)C)[C@@H](C2)O3)nc1`, for which the Percent Effect in assay [1] was -1.86%; in assay [2], -0.162%.
For `O=C(c1cnccn1)N1CCN(Cc2csc(-c3ccccc3)n2)CC1`, the Percent Effect was 1.34% in assay [1] and 26.4% in assay [2].
The matching figures for `O=C1[C@H]2CN(c3ncccn3)C[C@H]2CN1Cc1ccncc1`: 0.211% and -21.9%.
The matching figures for `CCO[C@@H]1CO[C@@]2(CCCN(C(=O)c3ccc(OC)c(F)c3)C2)C1`: 2.11% and -23.8%.
The matching figures for `O=S(=O)(NCC1CCN(c2ccccn2)CC1)c1ccccc1F`: -0.51% and -13.6%.
Turning to `c1cnnc(N2CCCC2CNc2ncnc3c2CCC3)c1` (stereo not given), the Percent Effect in assay [1] is -0.597%; in assay [2], 2.94%.
The matching figures for `CC(C)c1nc(C2CCCN2C(=O)c2nccnc2N)no1` (stereo not given): -5.36% and -16.2%.
Regarding `COc1ccc(CS(=O)(=O)CC(=O)NCc2ccccc2F)cc1F`, the Percent Effect is 5.03% in assay [1] and -1.34% in assay [2].
